# According to PubChem BioAssay AID463173 (ICCB-Longwood Screening Facility, Harvard Medical School, 2010):
# Hit rate of the full screen: of about 52,000 compounds, about 1,700 (3.3%) were called active. For the sample, actives were picked, then their nearest neighbours and some compounds at random. A number with no mark means an inactive call. Rule as the data show it: active = survival mostly below about 52% (no sharp cut-off); inactive = mostly above about 56%.
# System: Wild type
# Experiment: S. aureus survival, RN4220 and DeltatarO strains – OD600, teichoic acid synthesis inhibitors, primary screen (AID 463173)
# Details: S. aureus RN4220 wild type/DeltatarO growth, OD600, 18 h, hits give low values, screened at 18.75 µg/mL (by protocol)
row,SMILES,survival
1,Cc1ccccc1CSCc1ccc(C(=O)NCCc2ccccc2)o1,77%
2,Oc1ccccc1C(C#Cc1ccccc1)N1CCOCC1 (configuration not stated),110%
3,Cc1ccc(NC(=O)Cn2ccn(-c3ccc(F)c(F)c3)c(=O)c2=O)cc1C,78%
4,CCN(CC)c1cc2c(cc1F)c(=O)c(S(=O)(=O)c1cccc(C)c1)cn2C,112%
5,Cc1ccc(S(=O)(=O)C(CNC(=O)c2ccc(C(F)(F)F)cc2)c2ccco2)cc1 (configuration not stated),134%
6,COc1ccc(CNC(=O)CSc2nc(-c3ccc(OC)c(OC)c3)cc(C(F)(F)F)n2)cc1,83%
7,Cc1ccc(-n2ncc3c(NCCCc4ccccc4)ncnc32)cc1,69%
8,NC1=NC(c2cccc(Cl)c2)n2c(nc3ccccc32)N1 (configuration not stated),97%
9,O=C(CSc1nc2ccsc2c(=O)n1-c1ccc(Br)cc1)NCc1ccc(Cl)cc1,81%
10,COc1ccc(-c2nnn(CC(=O)Nc3sc4c(c3C#N)CCCC4)n2)cc1,109%
11,Cc1ccc(C(=O)N/C(=C/c2ccco2)C(=O)Nc2nccs2)cc1,81%
12,CCOC(=O)c1c(C)n(-c2ccccc2)c2ccc(OC(=O)COc3ccc(Cl)cc3)cc12,78%
13,CCc1ccc(NC(=O)Cn2cnc3sc(C)c(S(=O)(=O)N4CCN(c5ccccc5OC)CC4)c3c2=O)cc1,138%
14,Cc1cc2nn(-c3ccccc3)nc2cc1NC(=O)c1cccc2c(Cl)cccc12,70%
15,Cc1ccc(C)c(OCc2nc3ccccc3n2C)c1,85%
16,COc1ccc(CNC(=O)Cn2nc3c(cc2=O)CCCC3)cc1,64%
17,Cc1ccc(Cl)cc1-n1c(SCC(=O)NCc2ccccc2)nc2n[nH]c(C)c2c1=N,72%
18,CNC(=O)c1c(NC(=O)c2ccc(S(=O)(=O)N3CCCC(C)C3)cc2)sc2c1CCC2 (configuration not stated),101%
19,CCOC(=O)CC(N)c1ccc2c(c1)OCO2 (configuration not stated),111%

row,SMILES,survival
1,COc1ccc(NCc2cccn2-c2nnc(N3CCCCCC3)s2)cc1,78%
2,Cc1nn(C)c(C)c1CCNC(=O)Nc1cccc(Cl)c1C,63%
3,COc1ccccc1CNc1nc2ccc(C)cc2n2nnnc12,-1% (active)
4,COCCN1C(=O)c2[nH]nc(-c3cc(C)ccc3O)c2C1c1ccc(C(C)C)cc1 (configuration not stated),11% (active)
5,CC(C)CC(=O)NCC(c1ccc2c(c1)OCO2)N1CCN(c2ccccc2F)CC1 (configuration not stated),76%
6,COc1ccc(CNC(=O)C(=O)NCC(c2ccc3c(c2)OCO3)N2CCOCC2)cc1 (configuration not stated),80%
7,COc1ccccc1C(=O)Nc1c(C(=O)Nc2ccccc2F)oc2ccccc12,2% (active)
8,CCSc1nc2sc3c(c2c(=O)n1-c1ccc(C)c(Cl)c1)CCN(C(C)=O)C3,70%
9,Cc1ccc(Cn2c(=O)c3ccccc3n3c(-c4ccccc4)nnc23)cc1,91%
10,Cc1cc(C)cc(OCC(=O)Nc2ccc(S(=O)(=O)Nc3onc(C)c3C)cc2)c1,73%
11,CCOC(=O)Cc1c(C)nc2cc(C)nn2c1C,106%
12,COc1ccc(C(=O)c2c(N)c(C(=O)Nc3cccc(OC)c3)c3ccccn23)cc1,95%
13,COc1ccc2cc(-c3nc(-c4ccc(N(C)C)cc4)no3)c(=O)oc2c1,99%
14,Cc1cccc(CS(=O)(=O)c2ncc(Cl)c(C(=O)NCc3ccccc3)n2)c1,27%
15,Cc1cc(C)c(Cn2c3ccccc3c3cnn(CC(=O)N4CCCCCC4)c(=O)c32)c(C)c1,1% (active)
16,COc1ccc(Cn2c(SCc3ccc(C(=O)NCCc4ccccc4)cc3)nc3cccnc32)cc1,77%
17,C=CCc1cccc2cc(-c3nc4ccc(C)cc4[nH]3)c(=O)oc12,-3% (active)
18,O=C(CCn1ccc2cc(S(=O)(=O)N3CCCC3)ccc21)NCc1ccccc1Br,72%
19,COc1ccc(CCNc2nc(-c3ccc(C)cc3)cc(C(F)F)n2)cc1OC,100%

row,SMILES,survival
1,CCc1ccc(CN(Cc2ccco2)c2cnc(S(C)(=O)=O)nc2C(=O)Nc2c(C)cccc2C)cc1,70%
2,Cc1ccc(-c2c3c(=O)n(C)c(=O)n(C)c3c3n2-c2ccccc2NC3c2ccc(C)cc2O)cc1 (configuration not stated),-8% (active)
3,CCOC(=O)c1sc(NC(=O)c2cc3nc(-c4ccccc4)cc(C(F)(F)F)n3n2)c(C(=O)OCC)c1C,63%
4,Cc1ccc(CCNC(=O)c2cc3c(s2)-c2c(C)cccc2OC3)cc1,88%
5,Cc1cccc(Cn2c(Cc3ccccc3)nc3ccccc32)c1,29% (active)
6,Cc1nn(S(=O)(=O)c2ccc(F)cc2)c(C)c1S(=O)(=O)N1CCC(C)CC1,-3% (active)
7,CCOC(=O)c1ccccc1NC(=O)Cc1c(C(=O)O)c(C)cn1C,-1% (active)
8,CCOc1ccc(CCNC(=O)c2cc3cc4ccc(OC)cc4nc3s2)cc1OCC,101%
9,CSc1cccc(Nc2cc(C(=O)NC3CCCCC3)c3ccccc3n2)c1,142%
10,CCCCN(C)C(=O)Cn1c(SCC(=O)Nc2ccc(C)c(C)c2)nc2ccccc21,14% (active)
11,COc1ccc(NC(=O)C(CC(C)C)NC(=O)C2CCCCC2)c(OC)c1 (configuration not stated),63%
12,Cc1c(Cl)cccc1-n1ncc(C(=O)Nc2ccc(F)cc2F)c1C1CCN(C(=O)OC(C)(C)C)CC1,71%
13,COc1cccc(OCC(=O)NC2CC(=O)N(c3cccc(OC)c3)C2)c1 (configuration not stated),124%
14,O=C(NCC1CCCCC1)C1CCCN1C(=O)NC1CCCCC1 (configuration not stated),106%
15,CN1C(=O)CC(=O)N(C)c2cc(S(=O)(=O)N(C)Cc3ccccc3)ccc21,24%
16,COc1ccc(Oc2nc3c(c(=O)n(C)c(=O)n3C)n2Cc2ccccc2Cl)cc1,75%
17,CCCCn1c(NCc2cc(Br)ccc2O)nc2ccccc21,69%
18,O=C(NC1CCCCC1)c1ccc(Cn2c(SCc3ccc(F)cc3)nc3cccnc32)cc1,0% (active)
19,Cc1ccc(Cn2c(CNS(=O)(=O)c3ccc(F)c(Cl)c3)nc3cccnc32)cc1,134%
